ChEMBL document CHEMBL3988442, “University of Dundee, Small-Polar-MMV Screening Library” (2021)
For some assays here: Measured potencies and affinities stand elsewhere.

Key:
Design in all cases: scale not given: direction of the effect not stated beside the values
[1] = biological target: Protein translocase subunit SecA (Escherichia coli (strain K12)) (UniProt P10408); test: Assay to Identify E. coli SecA ATPase Inhibitors; type: functional; details: 30 µM
[2] = biological target: T1, Ubiquitin-activating enzyme e1, putative (Leishmania donovani (strain BPK282A1)) (UniProt E9BSI1); test: Leishmania donovani Ubiquitin Activating Enzyme (LdE1); type: functional; details: 30 µM
T1 sequence (whole entry): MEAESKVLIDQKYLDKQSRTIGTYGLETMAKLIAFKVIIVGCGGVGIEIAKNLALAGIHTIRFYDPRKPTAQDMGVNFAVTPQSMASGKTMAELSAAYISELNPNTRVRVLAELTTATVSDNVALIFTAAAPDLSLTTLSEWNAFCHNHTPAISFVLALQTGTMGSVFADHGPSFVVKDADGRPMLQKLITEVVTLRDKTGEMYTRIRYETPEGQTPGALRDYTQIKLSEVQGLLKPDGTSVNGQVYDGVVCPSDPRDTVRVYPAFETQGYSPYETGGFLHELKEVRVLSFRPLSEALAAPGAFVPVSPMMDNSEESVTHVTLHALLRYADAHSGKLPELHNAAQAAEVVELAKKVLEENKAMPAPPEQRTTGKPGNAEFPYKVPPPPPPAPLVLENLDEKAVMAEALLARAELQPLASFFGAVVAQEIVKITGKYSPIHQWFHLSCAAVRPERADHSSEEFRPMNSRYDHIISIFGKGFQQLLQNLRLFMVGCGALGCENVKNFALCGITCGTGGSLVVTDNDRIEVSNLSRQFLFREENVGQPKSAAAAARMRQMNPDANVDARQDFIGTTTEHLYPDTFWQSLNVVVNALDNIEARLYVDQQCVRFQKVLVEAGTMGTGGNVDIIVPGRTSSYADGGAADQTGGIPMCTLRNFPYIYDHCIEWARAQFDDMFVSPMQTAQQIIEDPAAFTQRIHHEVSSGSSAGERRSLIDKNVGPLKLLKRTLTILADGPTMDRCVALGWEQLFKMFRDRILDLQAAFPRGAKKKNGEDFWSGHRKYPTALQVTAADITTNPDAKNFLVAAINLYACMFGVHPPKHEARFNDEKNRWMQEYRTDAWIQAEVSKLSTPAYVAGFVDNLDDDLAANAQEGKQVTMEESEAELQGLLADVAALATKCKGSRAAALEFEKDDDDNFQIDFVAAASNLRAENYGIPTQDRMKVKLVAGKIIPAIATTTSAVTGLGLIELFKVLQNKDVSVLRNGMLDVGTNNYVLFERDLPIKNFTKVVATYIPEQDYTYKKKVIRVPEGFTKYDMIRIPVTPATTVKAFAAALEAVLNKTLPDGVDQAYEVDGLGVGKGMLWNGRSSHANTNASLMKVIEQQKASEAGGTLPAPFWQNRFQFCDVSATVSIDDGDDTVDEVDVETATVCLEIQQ

[3] = biological target: AMP-activated protein kinase, AMPK (Homo sapiens) (UniProt P54646+O43741+P54619+Q9UGJ0+Q9Y478+Q13131+Q9UGI9); test: AMP-dependent Kinase enzyme assay. An in vitro enzyme assay that detects ADP turnover that is directly proportional to AMPK activity. This uses naive AMPK that is activated during the assay with MK-8722; type: functional; details: 30 µM
[4] = biological target: Sialic acid-binding Ig-like lectin 9 (Homo sapiens) (UniProt Q9Y336); test: Hs-Siglec9 ALPHAscreen SOP 20170721; details: 10 µM
Trypanosoma cruzi = test: Trypanosoma cruzi phosphomannomutase and mannose-1-phosphate guanylyltransferase assay; type: functional; details: 10 µM
[5] = biological target: T2, Arginase-2, mitochondrial (Homo sapiens) (UniProt P78540); test: in vitro enzyme assay to detect the production of urea directly proportional to the activity of Arginase II; type: functional; details: 33.3 µM; further: in the data most compounds retested in dose-response had high values
T2 sequence (whole entry): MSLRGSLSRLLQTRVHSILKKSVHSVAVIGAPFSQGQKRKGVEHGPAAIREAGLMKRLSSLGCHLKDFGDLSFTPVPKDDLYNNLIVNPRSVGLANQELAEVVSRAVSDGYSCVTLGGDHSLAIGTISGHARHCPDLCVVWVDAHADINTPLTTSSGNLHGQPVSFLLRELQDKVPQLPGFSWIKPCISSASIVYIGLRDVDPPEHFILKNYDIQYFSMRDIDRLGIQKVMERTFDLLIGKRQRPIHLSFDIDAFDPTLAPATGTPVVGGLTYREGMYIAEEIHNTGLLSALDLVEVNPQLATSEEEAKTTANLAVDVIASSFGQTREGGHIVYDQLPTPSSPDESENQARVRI

[6] = biological target: T3, Proteasome subunit beta (Trypanosoma cruzi) (UniProt O96673); test: Trypanosoma cruzi proteasome chymotrypsin-like activity (TcProtChymo) assay.; further: in the data most compounds retested in dose-response had high values; type: functional; details: 9.37 µM
T3 sequence (whole entry): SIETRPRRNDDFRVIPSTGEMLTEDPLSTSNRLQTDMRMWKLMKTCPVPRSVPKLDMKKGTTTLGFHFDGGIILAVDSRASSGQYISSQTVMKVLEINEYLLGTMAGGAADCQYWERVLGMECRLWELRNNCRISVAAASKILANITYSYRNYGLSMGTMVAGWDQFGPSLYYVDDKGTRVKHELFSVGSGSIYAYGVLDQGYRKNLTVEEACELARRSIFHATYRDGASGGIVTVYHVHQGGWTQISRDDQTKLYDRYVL

Homo sapiens = species on record: Homo sapiens; test: To identify inhibition of the IFN signalling (Jak-Stat) pathway via expression of an eGFP reporter gene under the control of an IFN-stimulated response element (ISRE) containing MxA promoter.; type: functional; details: 30 µM
[7] = biological target: T4, Tyrosyl-tRNA synthetase, putative (Trypanosoma cruzi (strain CL Brener)) (UniProt Q4DSP6); test: Trypanosoma cruzi tyrosyl tRNA synthetase (TcYRS) _High Tyrosine SOP; type: functional; details: 30 µM; further: in the data most compounds retested in dose-response had high values
T4 sequence (whole entry): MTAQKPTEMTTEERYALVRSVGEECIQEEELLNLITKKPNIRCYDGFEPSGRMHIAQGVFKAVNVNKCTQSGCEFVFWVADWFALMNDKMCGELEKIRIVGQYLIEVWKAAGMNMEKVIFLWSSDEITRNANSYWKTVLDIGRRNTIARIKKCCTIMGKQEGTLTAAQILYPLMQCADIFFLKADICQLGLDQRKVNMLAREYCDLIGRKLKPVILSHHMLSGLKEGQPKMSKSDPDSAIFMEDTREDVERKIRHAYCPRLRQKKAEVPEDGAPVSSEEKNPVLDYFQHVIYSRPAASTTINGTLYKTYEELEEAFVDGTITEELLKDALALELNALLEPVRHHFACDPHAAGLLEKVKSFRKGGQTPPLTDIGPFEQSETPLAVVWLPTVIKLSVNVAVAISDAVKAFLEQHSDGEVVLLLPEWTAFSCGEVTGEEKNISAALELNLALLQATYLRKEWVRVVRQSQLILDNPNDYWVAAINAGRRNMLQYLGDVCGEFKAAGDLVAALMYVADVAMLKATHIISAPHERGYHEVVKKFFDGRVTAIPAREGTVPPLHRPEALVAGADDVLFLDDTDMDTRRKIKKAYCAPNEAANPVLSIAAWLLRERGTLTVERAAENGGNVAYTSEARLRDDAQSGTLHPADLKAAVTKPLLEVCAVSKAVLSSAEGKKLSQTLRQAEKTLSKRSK

[8] = biological target: T4, Tyrosyl-tRNA synthetase, putative (Trypanosoma cruzi (strain CL Brener)); test: Trypanosoma cruzi tyrosyl tRNA synthetase (TcYRS) SOP; type: functional; details: 30 µM
[9] = biological target: Chromo domain-containing protein 1 (Saccharomyces cerevisiae (strain ATCC 204508 / S288c) (Baker's yeast)) (UniProt P32657); test: ScCHD-1 Enzyme Inhibition Assay; type: functional; details: 30 µM; further: in the data most compounds retested in dose-response had high values
Chain of Chromo domain-containing protein 1 (Saccharomyces cerevisiae (strain ATCC 204508 / S288c) (Baker's yeast)) (P32657 whole entry, the tested form may be a part): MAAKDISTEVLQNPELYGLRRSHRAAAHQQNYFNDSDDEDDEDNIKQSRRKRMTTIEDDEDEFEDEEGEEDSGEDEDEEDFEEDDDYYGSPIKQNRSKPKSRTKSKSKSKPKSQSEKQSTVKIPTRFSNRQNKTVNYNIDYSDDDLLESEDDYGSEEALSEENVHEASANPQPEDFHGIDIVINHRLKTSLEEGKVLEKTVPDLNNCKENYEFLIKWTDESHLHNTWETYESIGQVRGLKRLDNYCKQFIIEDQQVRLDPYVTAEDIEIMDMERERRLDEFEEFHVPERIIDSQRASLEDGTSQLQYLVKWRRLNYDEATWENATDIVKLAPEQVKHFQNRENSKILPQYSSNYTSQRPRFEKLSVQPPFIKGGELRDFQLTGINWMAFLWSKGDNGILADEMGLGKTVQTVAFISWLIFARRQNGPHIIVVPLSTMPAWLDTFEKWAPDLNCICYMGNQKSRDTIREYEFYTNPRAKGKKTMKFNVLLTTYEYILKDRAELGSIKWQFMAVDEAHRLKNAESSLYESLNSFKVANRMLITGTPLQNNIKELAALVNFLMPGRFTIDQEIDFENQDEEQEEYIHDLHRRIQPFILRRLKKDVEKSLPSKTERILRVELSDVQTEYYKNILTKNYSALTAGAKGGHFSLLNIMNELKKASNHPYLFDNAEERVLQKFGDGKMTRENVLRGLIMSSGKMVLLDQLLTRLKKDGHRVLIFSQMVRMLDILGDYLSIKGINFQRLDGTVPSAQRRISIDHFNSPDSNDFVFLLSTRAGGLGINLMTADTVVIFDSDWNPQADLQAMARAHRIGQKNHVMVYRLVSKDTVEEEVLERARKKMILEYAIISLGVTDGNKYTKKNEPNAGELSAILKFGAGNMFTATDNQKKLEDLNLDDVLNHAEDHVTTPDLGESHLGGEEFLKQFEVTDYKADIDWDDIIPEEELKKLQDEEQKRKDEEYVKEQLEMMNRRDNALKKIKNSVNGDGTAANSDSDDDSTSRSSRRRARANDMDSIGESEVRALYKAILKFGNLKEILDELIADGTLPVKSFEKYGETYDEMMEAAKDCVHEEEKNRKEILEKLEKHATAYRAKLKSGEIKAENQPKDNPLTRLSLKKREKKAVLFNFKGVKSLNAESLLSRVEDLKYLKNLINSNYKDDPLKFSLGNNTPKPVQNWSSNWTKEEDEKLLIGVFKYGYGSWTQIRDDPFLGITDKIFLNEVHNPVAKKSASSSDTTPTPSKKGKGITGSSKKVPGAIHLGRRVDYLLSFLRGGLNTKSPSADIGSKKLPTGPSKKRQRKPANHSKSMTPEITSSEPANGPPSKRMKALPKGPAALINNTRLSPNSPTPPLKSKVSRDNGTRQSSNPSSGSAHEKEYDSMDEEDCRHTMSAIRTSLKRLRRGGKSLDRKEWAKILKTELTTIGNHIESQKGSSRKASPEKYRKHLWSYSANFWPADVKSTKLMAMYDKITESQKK

Chain of Protein translocase subunit SecA (Escherichia coli (strain K12)) (P10408 whole entry): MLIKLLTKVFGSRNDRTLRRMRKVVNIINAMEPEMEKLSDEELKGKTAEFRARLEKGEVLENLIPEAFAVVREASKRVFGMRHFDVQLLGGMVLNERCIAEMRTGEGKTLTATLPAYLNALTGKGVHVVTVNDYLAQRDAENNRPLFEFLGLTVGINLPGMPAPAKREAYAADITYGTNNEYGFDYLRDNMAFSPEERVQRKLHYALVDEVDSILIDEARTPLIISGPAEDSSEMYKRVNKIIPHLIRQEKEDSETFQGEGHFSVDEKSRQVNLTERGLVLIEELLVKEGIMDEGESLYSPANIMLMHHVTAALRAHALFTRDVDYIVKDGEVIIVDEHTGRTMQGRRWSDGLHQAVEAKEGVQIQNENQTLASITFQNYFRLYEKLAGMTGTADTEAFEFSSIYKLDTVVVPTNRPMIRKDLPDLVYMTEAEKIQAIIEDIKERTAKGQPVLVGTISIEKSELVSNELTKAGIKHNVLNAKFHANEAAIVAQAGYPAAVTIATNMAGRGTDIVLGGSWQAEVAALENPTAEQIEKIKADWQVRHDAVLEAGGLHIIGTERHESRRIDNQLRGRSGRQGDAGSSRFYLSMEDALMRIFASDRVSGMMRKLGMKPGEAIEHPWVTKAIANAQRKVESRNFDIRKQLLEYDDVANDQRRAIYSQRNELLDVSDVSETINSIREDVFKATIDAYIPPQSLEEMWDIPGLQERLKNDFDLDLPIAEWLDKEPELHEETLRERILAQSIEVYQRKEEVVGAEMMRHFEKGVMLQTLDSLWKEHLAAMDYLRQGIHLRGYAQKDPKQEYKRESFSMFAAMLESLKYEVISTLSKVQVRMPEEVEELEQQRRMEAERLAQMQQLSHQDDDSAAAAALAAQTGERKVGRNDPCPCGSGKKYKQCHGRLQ
Chain of Sialic acid-binding Ig-like lectin 9 (Homo sapiens) (Q9Y336 whole entry): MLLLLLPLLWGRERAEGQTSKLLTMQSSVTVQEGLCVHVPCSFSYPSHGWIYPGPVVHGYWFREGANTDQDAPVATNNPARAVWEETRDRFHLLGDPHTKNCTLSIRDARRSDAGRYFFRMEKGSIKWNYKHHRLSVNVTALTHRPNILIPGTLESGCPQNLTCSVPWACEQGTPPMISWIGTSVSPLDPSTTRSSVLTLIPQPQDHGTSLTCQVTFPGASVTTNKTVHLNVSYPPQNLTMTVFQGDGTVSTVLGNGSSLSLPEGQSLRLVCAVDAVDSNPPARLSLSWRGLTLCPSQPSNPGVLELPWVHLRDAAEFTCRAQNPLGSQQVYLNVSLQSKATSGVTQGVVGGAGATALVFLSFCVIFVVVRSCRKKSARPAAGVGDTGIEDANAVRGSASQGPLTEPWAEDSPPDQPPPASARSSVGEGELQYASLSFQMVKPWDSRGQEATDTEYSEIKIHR

SMILES	Percent Effect [1] [%]	Percent Effect [2] [%]	Percent Effect [3] [%]	Percent Effect [4] [%]	Percent Effect (Trypanosoma cruzi) [%]	Percent Effect [5] [%]	Percent Effect [6] [%]	Percent Effect (Homo sapiens) [%]	Percent Effect [7] [%]	Percent Effect [8] [%]	Percent Effect [9] [%]
CCc1nnc(CN(C)c2nc(C3CCCC3)nc3c2cnn3C)o1	-4.33	4.17	7.51	2.48	3.79	2.65	10.5	7.5	1.05	7.69	-2.84
O=C(NCc1nnc2ccccn12)N1CCc2sccc2C1	-3.42	-6.33	6.9	2.84	-1.33	1.94	7.89	11.1	2.08	7.59	-7.88
O=C(O)c1cc2c(nc1O)CC(c1cccc(Cl)c1)CC2=O (stereo not given)	-6.48	1.33	28.2	2.46	-5.7	-6.16	7.21	1.57	4.23	2.56	-9.15
CCNC(=O)Nc1ccc2c(ccn2CC(=O)N(CC)CC)c1	-2.78	18.4	-2.69	1.44	-0.188	-4.6	12.5	19.9	9.31	17.1	-6.24
CCc1n[nH]c(C2CN(CCc3cccs3)CCO2)n1 (stereo not given)	-7.68	11.4	-4.38	-6.28	3.38	-1.94	8.06	-6.82	2.08	17.7	-43.9
CN(C)CC(=O)N1CCCC2(CCC(=O)N(CCc3c[nH]cn3)C2)C1 (stereo not given)	-1.9	15.6	-0.193	10.6	1.48	-45.5	11	-2.33	9.68	16.1	-1.67
CC1CCN(S(=O)(=O)NCc2ccccc2Cn2cncn2)CC1	-3.83	13.9	6.66	0.681	-1.54	3.23	13.4	10.6	3.12	20.2	-23.4
Cc1ccc(CNC2CCCc3c2cnn3C)s1 (stereo not given)	-5.39	13	5.11	1.58	6.95	0.21	17.1	9	9.52	21.2	-7.9
CC(=O)N(Cc1ncc(C)o1)C1CCN(Cc2cccc(C#N)c2)C1 (stereo not given)	-5.59	5.41	-3.95	9.41	-2.44	-1.74	5.24	5.84	0	1.24	-0.172
CCOc1ccccc1C(CC(=O)Nc1ccc(C)cn1)NC(C)=O (stereo not given)	-3.17	10.5	7.35	5.85	6.77	1.15	4.34	4.19	8.33	17.1	-15.3
